Assay results as given in PubChem BioAssay (Tox21).
Inconclusive results are not listed. A call without a number means that no potency is given here. Calls of active or inactive are those of the source. The call rests on the fitted dose curve; in most records, active means well fitted inhibition curve with a large enough effect in the repeat runs; inconclusive means weak or mixed curves; inactive means no such curve, though single readings can be large or run the other way.

The compounds below were run against Cytochrome P450 3A4 (Homo sapiens) (UniProt P08684) (assay: Cytochrome P450 Family 3 Subfamily A Member 4 (CYP3A4) small molecule antagonists: luciferase reporter qHTS assay (AID 1671201; further: nearly all actives have a fitted effect of over 50% in size)). Details: P450-Glo CYP3A4 enzyme, luciferin luminescence, 1 h; series mostly up to 115 µM.
Outline: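 Relative luminescence units after 20 min with luciferin detection reagent served as read-out. Beforehand, CYP3A4 turned over a proluciferin substrate for 1 h at room temperature with NADPH regeneration, following 10 min compound preincubation.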
Potency means the concentration at half of the fitted maximal effect.

Sequence of Cytochrome P450 3A4 (Homo sapiens) (P08684 whole entry, looked up): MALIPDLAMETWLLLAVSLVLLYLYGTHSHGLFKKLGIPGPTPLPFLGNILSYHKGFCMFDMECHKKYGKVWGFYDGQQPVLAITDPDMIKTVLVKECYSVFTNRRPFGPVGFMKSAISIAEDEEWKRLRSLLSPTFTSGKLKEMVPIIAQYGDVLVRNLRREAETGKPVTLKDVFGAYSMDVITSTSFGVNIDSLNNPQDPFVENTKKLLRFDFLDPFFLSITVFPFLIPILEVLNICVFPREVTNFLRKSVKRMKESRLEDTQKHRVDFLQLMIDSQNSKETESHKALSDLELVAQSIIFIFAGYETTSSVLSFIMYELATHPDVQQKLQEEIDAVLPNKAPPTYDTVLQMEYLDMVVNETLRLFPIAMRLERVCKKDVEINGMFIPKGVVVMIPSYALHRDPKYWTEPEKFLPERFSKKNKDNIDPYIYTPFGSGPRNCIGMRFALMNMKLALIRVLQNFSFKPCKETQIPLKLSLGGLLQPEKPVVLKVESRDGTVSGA

SMILES | Potency | activity change, negative = inhibition
CC1=C(/C=C/C(C)=C/C=C/C(C)=C\C(=O)O)C(C)(C)CCC1 | 22.5 µM (active) | –
CN[C@H]1CC[C@@H](c2ccc(Cl)c(Cl)c2)c2ccc(S(N)(=O)=O)cc21 | 28.3 µM (active) | –
C/C(=C\c1ccc(C(=O)O)cc1)c1ccc2c(c1)C(C)(C)CCC2(C)C | inactive | –
CC(C)(C)c1cc(CCC(=O)OCCSCCOC(=O)CCc2cc(C(C)(C)C)c(O)c(C(C)(C)C)c2)cc(C(C)(C)C)c1O | 4.9 µM (active) | –
c1ccc2occc2c1 | inactive | –
N#Cc1nc(Cl)c(Cl)c(Cl)c1Cl | inactive | –
c1ccc(C[P+](c2ccccc2)(c2ccccc2)c2ccccc2)cc1 | inactive | –
CN(C/C=C/c1ccccc1)Cc1cccc2ccccc12 | inactive | –
CCC(O)CO (stereo not drawn) | inactive | –
Brc1cc(Br)cc(Br)c1 | inactive | –
COc1cc(C(C)C)ccc1C | – | -0.0855% [at 23.6 µM] (inactive)
CC1(C)[C@H](C(=O)OCc2cccc(Oc3ccccc3)c2)[C@@H]1C=C(Cl)Cl | inactive | –
Nc1ccc(F)c([N+](=O)[O-])c1 | inactive | –
CN1CC[C@H](c2c(O)cc(O)c3c(=O)cc(-c4ccccc4Cl)oc23)[C@H](O)C1 | inactive | –
O=C(CCN1CCC(c2ccccc2)C1)c1ccc2c(c1)OCCO2 (stereo not drawn) | inactive | –
C=C[Si](C)(C)Cl | – | 0.89% [at 10.5 µM] (inactive)
CCCCCCCCCCCC(=O)Cl | inactive | –
C=CCc1cc(S(=O)(=O)c2ccc(O)c(CC=C)c2)ccc1O | 28.3 µM (active) | –
ClC(c1ccccc1)(c1ccccc1)c1ccccc1 | inactive | –

SMILES | Potency | activity change, negative = inhibition
O=C1OC2(c3ccccc31)c1ccc(O)c(Br)c1Oc1c2ccc(O)c1Br | inactive | –
CCOC=C(C(=O)OCC)C(=O)OCC | inactive | –
CCCCCCCCCCCCN1CCCC1=O | inactive | –
CSc1nnc(C(C)(C)C)c(=O)[nH]1 | inactive | –
CCC(=O)OC/C=C(\C)CCC=C(C)C | inactive | –
Nc1cccnc1N | inactive | –
CCc1c(C)cc(N)c(CC)c1N | 15.9 µM (active) | –
COc1ccc(OC)c(N=Nc2c(O)ccc3ccccc23)c1 | 2.83 µM (active) | –
Clc1ccc2c(Cl)ccnc2c1 | inactive | –
Nc1ccc2c(S(=O)(=O)O)cccc2c1S(=O)(=O)O | inactive | –
Cc1ccc(Cl)c(N)c1Cl | inactive | –
Nc1ccc(Cl)c([N+](=O)[O-])c1 | inactive | –
Cn1ccnc1 | inactive | –
CC/C=C\C/C=C\C/C=C\CCCCCCCC(=O)OC | 20 µM (active) | –
C=C(C)C1CCC(C)CC1O (stereo not drawn) | inactive | –
CCCCCc1ccc(O)cc1 | inactive | –
CC(C)(C)C1=CC(=O)C(C(C)(C)C)=CC1=O | inactive | –
O=C1CCC/C=C\CCCCCCCCCC1 | 31.7 µM (active) | –
O=C1CCCCCCCCCCCCCC1 | 35.6 µM (active) | –
